{
  "source": "PubChem BioAssay (NCI)",
  "note": "This is part of a sample that, as a whole, favours compounds with a hit. Of some 83,000 tested, about 20% had one in any assay.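 Step 1: grow cells in 96-well plates. Step 2: add test compound at a single concentration. Step 3: incubate 48 h. Step 4: record percent growth.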 A number with no mark means an inactive call. How the source made its calls: active means growth percent below 10; inactive means the rest.",
  "data": [
    {"tested_on": "HL-60(TB) leukemia", "assay": "NCI-60 one-dose screen, 48 h (100 = growth as untreated, 0 = no growth, -100 = all killed)", "conditions": "10 µM unless noted", "units": {"growth": "%"}, "values": [
      {"compound": "CNc1nc2ncn(C)c2c(=O)[nH]1", "growth": 91.5},
      {"compound": "CCCN1CCN(c2ccc3nc(-c4ccc5nc(-c6ccc(OCC)cc6)[nH]c5c4)[nH]c3c2)CC1", "growth": 16.9},
      {"compound": "Cc1ccc(S(=O)(=O)OC[C@]23CCC(C)(C)C[C@H]2C2=CC[C@@H]4[C@@]5(C)CCCNC(C)(C)[C@@H]5CC[C@@]4(C)[C@]2(C)CC3)cc1", "growth": 24.5},
      {"compound": "CC1(C)CC(=O)c2c(ccc(C(=O)C[C@@H](N)CO)c2N)O1", "growth": 35.7}
    ]}
  ]
}
